Bioassay records deposited in PubChem by Sanford-Burnham Center for Chemical Genomics.
CYP2C9 inh: human CYP2C9 inhibition. P11712. CYP2C9 Supersomes, luciferin-H conversion, luminescence. inhibition, % at 5 µM. hit rate 20% among 96,000;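 active means blocking of liver enzyme CYP2C9 beyond about 50% at 5 µM, limit read from the data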
PLAP activator: activates human placental alkaline phosphatase; activation fold at 20 µM; P05187; purified PLAP enzyme, luminescent substrate read-out; active compounds read high; hit rate 1.2% among 96,000; in the data active means activation fold above about 2
CYP2C19 inh: human CYP2C19 inhibition | P33261 | CYP2C19 Supersomes, luciferin-H EGE luminescence, 30 min | inhibition, % at 5 µM | hit rate 21% among 96,000;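 active means CYP2C19 inhibition above a set limit at 5 µM in the primary screen, cut at about 50% in these data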;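 further: plate controls were negative control wells for no effect and 2.5 mM tranylcypromine positive control for full effect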
Target sequence (P33261 whole entry, looked up): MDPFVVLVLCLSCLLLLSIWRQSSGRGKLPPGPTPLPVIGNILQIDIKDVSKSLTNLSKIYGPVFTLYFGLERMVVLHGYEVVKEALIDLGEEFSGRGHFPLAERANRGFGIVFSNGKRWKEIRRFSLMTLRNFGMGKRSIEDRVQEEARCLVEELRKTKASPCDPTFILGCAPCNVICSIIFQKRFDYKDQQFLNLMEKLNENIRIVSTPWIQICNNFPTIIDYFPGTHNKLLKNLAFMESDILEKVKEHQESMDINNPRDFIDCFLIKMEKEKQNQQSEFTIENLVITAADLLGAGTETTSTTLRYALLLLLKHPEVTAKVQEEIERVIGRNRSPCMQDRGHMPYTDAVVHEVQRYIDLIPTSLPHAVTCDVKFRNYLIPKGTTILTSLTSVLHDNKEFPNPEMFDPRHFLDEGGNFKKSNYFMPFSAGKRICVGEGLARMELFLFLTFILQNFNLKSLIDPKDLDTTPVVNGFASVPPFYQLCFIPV
CYP2C9 activ: activators of human CYP2C9; P11712; recombinant CYP2C9, luciferin-H conversion, luminescence; active compounds read high; factor 1 = untreated enzyme, 0 = blocked; activation factor at 5 µM; hit rate 1.4% among 96,000; AID 1024;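 active means activation factor of 2 or more for CYP2C9 at a 5 µM dose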;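 further: 0 = sulfaphenazole-blocked wells and 1 = vehicle-only wells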
CYP2C19 act: cytochrome P450 2C19 (human) activation; activation factor at 5 µM; recombinant CYP2C19, luciferin-H EGE luminescence; active compounds read high; 0 = fully inhibited enzyme, 1 = untreated enzyme; 96,000 tested, under 10 active;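 active means activation factor of at least 2 at 5 µM in the primary screen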;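 further: 0 = wells with 2.5 mM tranylcypromine and 1 = vehicle-only wells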
Active calls of the source: *. Rows were chosen to be rich in hits. Some 31% of all compounds tested hit in one or more screens of this group.

SMILES	CYP2C9 inh	PLAP activator	CYP2C19 inh	CYP2C9 activ	CYP2C19 act
CC(=O)Nc1ccc(S(=O)(=O)Nc2nc(CN3CCOCC3)nc3sc4c(c23)CCCC4)cc1	53*	1.7	-11	0.5	1.1
Cc1cc(C)n2nc(SCC(=O)N/N=C/c3ccccc3F)nc2n1	-5	1	-1	1.1	1
CC(=O)c1cccc(NC(=O)c2csc(-n3nc(C)cc3C(F)(F)F)n2)c1	56*	1.1	51*	0.4	0.5
O=C(NCCN1C(=O)CCC1=O)c1ccncc1	30	0.8	9	0.7	0.9
O=C(CCc1ccccc1)NC(NC(=S)Nc1ccc(Br)cc1)C(Cl)(Cl)Cl (stereo not given)	97*	0.7	30	0	0.7
c1ccc2sc(SCc3ccc(-c4nnco4)cc3)nc2c1	15	1.2	79*	0.8	0.2
CCOC(=O)c1c(NC(N)=O)sc(C)c1C	52*	0.9	24	0.5	0.8
c1ccc(-c2ccccc2OCCn2cncn2)cc1	-80	1.1	97*	1.8	0
Cc1nc2sc(C(c3cccc(F)c3)N3CC(C)OC(C)C3)c(O)n2n1 (stereo not given)	-2	1.2	25	1	0.8
Cn1c(N2CCN(c3ccccn3)CC2)nc2c1c(=O)n(Cc1ccc(Cl)cc1)c(=O)n2C	86*	1.4	92*	0.1	0.1
COc1ccc(-n2ncc(S(=O)(=O)c3ccccc3)c2-c2ccc(Cl)cc2)cc1	72*	1.4	40	0.3	0.6
COc1ccc(S(=O)(=O)N2CCC(C(=O)N3CCc4ccccc4C3)CC2)cc1Cl	28	1.9	92*	0.7	0.1
CCOc1ccc(S(=O)(=O)NN)cc1	1	1	16	1	0.8
CCOC(=O)C1=C(C)N(C)C(C)=C(C(=O)OCC)C1c1ccc(C(=O)OC)cc1	99*	1.8	99*	0	0
CC1(C)Cc2c(c(N3CCCCC3)[nH]c(=S)c2C#N)CS1	38	1.2	4	0.6	1
Cc1ccc(N2C(=O)CSC2c2ccc3c(c2)OCO3)cc1 (stereo not given)	69*	1.1	100*	0.3	0
Cc1cc(C)c(S(=O)(=O)N2CCCCC2)c(C)c1-n1ncnn1	-110	1	69*	2.1*	0.3
CCn1c(SCC(=O)N(Cc2ccccc2)C2CCS(=O)(=O)C2)nc2ccccc2c1=O (stereo not given)	95*	1.3	81*	0	0.2
O=C(CC(Nc1ccccc1Cl)C(=O)OCC(=O)c1cccs1)c1ccccc1 (stereo not given)	62*	1.1	65*	0.4	0.3
CCn1c(SCC(=O)NNC(=O)Cc2ccccc2)nnc1-c1ccccc1	-2	2.4*	1	1	1
Cc1cc(-c2ccccc2)n2ncc(C#N)c2n1	-10	0.9	7	1.1	0.9
Cc1nc(Oc2ccccc2)c2oc3ccccc3c2n1	20	1.1	57*	0.8	0.4
O=C(NC(=S)N1CCN(c2c(Cl)cccc2[N+](=O)[O-])CC1)c1cccs1	78*	1.3	45	0.2	0.6
CCCCn1c(SCc2c(C)noc2C)nc2cc(S(N)(=O)=O)ccc21	34	1	6	0.7	0.9
Cc1nnc(NCCc2ccccc2)n(N)c1=O	-7	1.1	-11	1.1	1.1
SMILES	CYP2C9 inh	PLAP activator	CYP2C19 inh	CYP2C9 activ	CYP2C19 act
CCOC(=O)c1cn(-c2nc(-c3ccc(Cl)cc3)cs2)c2c(F)c(N3CC(C)OC(C)C3)c(F)cc2c1=O (stereo not given)	6	1	-6	0.9	1.1
CSc1nc(-c2ccccc2)nc(N2CCN(C)CC2)c1C(C)=O	53*	1.5	56*	0.5	0.4
CCNc1nc2[nH]c(=O)c3c(c2s1)OC(N)=C(C#N)C3c1ccc(C)cc1 (stereo not given)	13	1	-2	0.9	1
CC[C@@H](C(=O)n1nc(C)cc1C)[C@H](NS(=O)(=O)c1ccc(C)cc1)c1ccccc1	-3	0.9	47	1	0.5
COC(=O)c1ccccc1NC(=O)NCc1cccnc1	4	1	40	1	0.6
O=S(=O)(NCc1ccccn1)c1cccc2nsnc12	-28	1.3	2	1.3	1
O=C(C1CCN(S(=O)(=O)c2cccnc2)CC1)N1CCN(c2cccc(Cl)c2)CC1	-13	1.3	42	1.1	0.6
Oc1ccc(-c2cccc(-c3ccc(O)cc3)n2)cc1	61*	1	27	0.4	0.7
